# SENP8 block-1 = SENP8 protease inhibition. Q96LD8. purified SENP8, Z-RLRGG-aminoluciferin cleavage, luminescence. inhibition, % at 10 µM. 330,000 compounds, 1.2% hits. AID 2540; in the data active = inhibition above about 50%
# SENP7 block = SENP7 protease inhibition; recombinant SENP7, Z-RLRGG-aminoluciferin luminescence, 40 min; inhibition, % at 5 µM; 330,000 compounds, 1.5% hits; AID 434973;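 active = inhibition above about 50% at the single test dose, limit read from the data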;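 also: plate controls were DMSO with enzyme for no effect and no enzyme buffer wells for full effect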
# HSP90 inh = HSP90 refolding inhibition in rabbit reticulocyte lysate; inhibition, % at 5.6 µM; 290,000 compounds, 0.91% hits; luciferase refolding luminescence, 3 h;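 active = inhibition above the screen-wide mean plus 3 SD, computed separately per campaign, cut at about 16% in these data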;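 also: 0% = DMSO wells and 100% = 60 µM geldanamycin wells; inhibitors lower the luminescence because luciferase stays unfolded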
# SENP6 inh = inhibitors of human SENP6 protease; 330,000 compounds, 1.8% hits; Recombinant SENP6 catalytic domain, aminoluciferin luminescence; inhibition, % at 10 µM;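 active = inhibition above about 50% at the single tested dose, limit read from the data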;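 also: plate controls were DMSO wells with enzyme for no effect and DMSO wells lacking enzyme for full effect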
# Target sequence (Q9GZR1 628-1112 limits assumed): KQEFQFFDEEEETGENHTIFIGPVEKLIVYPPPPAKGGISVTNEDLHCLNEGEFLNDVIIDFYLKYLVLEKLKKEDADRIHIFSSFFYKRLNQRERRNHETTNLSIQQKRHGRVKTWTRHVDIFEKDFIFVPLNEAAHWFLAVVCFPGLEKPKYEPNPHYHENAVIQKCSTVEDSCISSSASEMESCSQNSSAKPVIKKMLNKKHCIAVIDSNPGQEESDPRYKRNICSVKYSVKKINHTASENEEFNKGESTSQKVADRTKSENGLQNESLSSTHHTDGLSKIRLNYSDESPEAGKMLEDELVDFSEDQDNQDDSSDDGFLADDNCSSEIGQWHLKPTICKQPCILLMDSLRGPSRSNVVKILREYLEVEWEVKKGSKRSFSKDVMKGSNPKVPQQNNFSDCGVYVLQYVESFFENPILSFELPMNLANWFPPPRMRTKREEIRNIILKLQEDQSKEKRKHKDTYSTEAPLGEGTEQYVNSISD
# SENP8 block-2 = blocks human SENP8 cleavage of Nedd8 substrate. recombinant SENP8, Nedd8 substrate fluorescence. inhibition, % at 20 µM. 360,000 compounds, 0.64% hits; in the data active = inhibition mostly above about 40%, no sharp cut-off; inactive = mostly below about 27%
# SENP8 conf = confirmation of human SENP8 protease inhibitors | shares compounds with SENP7 block | Recombinant SENP8, Z-RLRGG-aminoluciferin luminescence, 60 min | inhibition, % at 12.5 µM | 6,200 compounds, 40% hits | AID 488912;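 active = mean inhibition across replicates above about 50%, limit read from the data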
# SENP6 confirm = human SENP6 inhibition, confirmed | shares compounds with SENP7 block | recombinant SENP6, Z-RLRGG-aminoluciferin luminescence | inhibition, % at 12.5 µM | 6,200 compounds, 58% hits | AID 488915
# SENP7 conf = confirmation of human SENP7 protease inhibitors. shares compounds with SENP7 block. 6,200 compounds, 69% hits. AID 488917. recombinant SENP7, Z-RLRGG-aminoluciferin luminescence, 40 min. inhibition, % at 12.5 µM
# Casp3 select = selectivity test for SENP inhibitors: human caspase-3 inhibition | 6,200 compounds, 60% hits | inhibition, % at 12.5 µM | shares compounds with SENP7 block | purified caspase-3, Z-DEVD-aminoluciferin luminescence, 60 min | AID 488918;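 active = mean inhibition above about 50%, limit read from the data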;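 also: plate controls were enzyme with DMSO for no effect and wells without caspase-3 for full effect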
# Target sequence (P42574 28-227 limits assumed): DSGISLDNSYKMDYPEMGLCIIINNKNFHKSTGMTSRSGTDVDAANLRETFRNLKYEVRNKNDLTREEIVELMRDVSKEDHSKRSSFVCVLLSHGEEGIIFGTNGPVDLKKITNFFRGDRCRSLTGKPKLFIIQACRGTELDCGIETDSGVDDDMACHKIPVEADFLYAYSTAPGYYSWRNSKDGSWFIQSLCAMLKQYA
# SENP luc ctr = counter-screen for SENP inhibitors: luminescence interference | AID 488919 | 6,200 compounds, 39% hits | shares compounds with SENP7 block | inhibition, % at 12.5 µM | Pre-incubated SENP8/Z-RLRGG-aminoluciferin, luciferase luminescence interference;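 active = mean inhibition above about 50% when retested at one dose, limit read from the data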;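 also: plate controls were DMSO wells with completed reaction for no effect and substrate without enzyme for full effect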
# Active calls of the source: *; · = not tested or not shown. An excerpt weighted towards active compounds, which were near 2.7% of everything screened.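 The calls were made as follows, unless noted: active = mean inhibition above about 50% in the one-dose retest (limit read from the data); inactive = the rest.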
SMILES,SENP8 block-1,SENP7 block,HSP90 inh,SENP6 inh,SENP8 block-2,SENP8 conf,SENP6 confirm,SENP7 conf,Casp3 select,SENP luc ctr
CC(C)CCOCC(=O)Nc1cccc(C(=O)O)c1,9.4,40.8,14.2,58.3*,6.9,38.2,35.1,73.0*,18.3,62.0*
CCCOc1ccc(CSc2nc3ccccc3[nH]2)cc1,87.6*,95.3*,-1.6,90.9*,15.5,92.4*,97.4*,102.3*,87.5*,57.6*
Cc1ccsc1C(=O)OCC(=O)c1ccc(OC(F)F)cc1,94.1*,96.7*,·,94.8*,15.3,69.2*,91.4*,101.8*,92.2*,29.2
c1ccc(-c2ccc3sccc3n2)cc1,75.2*,84.9*,·,82.9*,15.5,36.3,78.2*,94.5*,79.4*,56.6*
C=CCN(c1ccccc1)S(=O)(=O)c1ccc2c(c1)N(C(C)=O)CCO2,7.0,-3.1,-1.2,7.3,9.3,·,·,·,·,·
c1ccc(-c2nnc(-c3ccccc3)o2)cc1,78.9*,91.5*,-1.4,87.2*,12.3,72.5*,82.4*,96.0*,87.8*,66.4*
CN(CCN1CCc2ccccc2C1)Cc1nc(Cc2ccccc2F)no1,·,·,1.3,·,4.2,·,·,·,·,·
O/N=C(/CCc1ccccc1)c1ccc2c(c1)OCCO2,46.7,52.3*,-1.2,13.2,5.3,69.6*,68.8*,87.6*,43.6,72.2*
Cc1ccc(NC(=O)COC(=O)c2ccc3c(c2)OCO3)cc1S(=O)(=O)N1CCCCC1,-3.3,1.9,2.5,7.2,18.5,·,·,·,·,·
Clc1ccc(-c2nc3n(n2)Cc2ccccc2-3)cc1,86.6*,98.9*,1.9,63.1*,20.4,-20.3,10.8,26.2,29.8,1.7
Cc1nc2cc(NC(=O)Nc3cccc4ccccc34)ccc2n1C,26.2,79.9*,0.0,39.3,-131.1,18.8,20.8,74.4*,70.9*,8.9
O=C(Nc1ccc(-c2nc3cccnc3s2)cc1)c1ccco1,85.8*,89.5*,2.4,93.2*,-384.8,74.9*,91.3*,98.9*,79.3*,22.1
CCOc1ccc2nc(NC(=O)c3cnccn3)sc2c1,19.9,73.9*,-1.6,23.7,27.2,16.1,14.4,23.9,51.9*,14.4
COc1cccc(OCc2ccc(Cl)cc2)c1C#N,92.9*,97.2*,1.1,90.5*,13.6,83.9*,95.5*,99.5*,88.0*,41.3
O=C(Cn1c(=O)[nH]c2ccccc2c1=O)Nc1cccnc1,2.5,1.0,-3.8,1.2,-9.6,·,·,·,·,·
CC1=NN(C(N)=S)C(=O)C1N=Nc1ccc(F)cc1 (stereo not drawn),78.9*,80.3*,-1.2,88.4*,17.6,32.3,37.9,39.9,53.9*,5.1
COc1cccc(C(=O)Nc2ccccc2F)c1,3.6,19.6,-2.9,19.3,11.1,·,·,·,·,·
N#Cc1c(N)nc(SCc2ccncc2)c(C#N)c1-c1cccs1,-7.4,-2.9,-1.7,-8.8,-62.1,·,·,·,·,·
CC(Cc1ccccc1)NC(=O)/C=C/c1ccc([N+](=O)[O-])cc1 (stereo not drawn),-11.0,-0.4,6.2,-10.3,8.0,·,·,·,·,·
COC(/C(=N/O)c1ccc(Cl)cc1)c1ccccc1 (stereo not drawn),-0.3,3.2,3.9,-2.0,11.8,·,·,·,·,·
Oc1ccc(-c2csc(Nc3ccccn3)n2)c(O)c1,41.6,35.7,-0.8,71.2*,4.9,52.8*,67.5*,89.1*,15.5,81.5*
O=P(Cc1ccccc1O)(c1ccccc1)c1ccccc1,-12.2,-6.1,0.6,-10.3,34.5,·,·,·,·,·
O=C(O)c1cc(-c2ccc(O)cc2)nc2ccccc12,3.2,-0.9,2.0,8.9,·,·,·,·,·,·
CCN(CC)C(=O)c1ccc(COc2ccccc2Cl)cc1,-10.0,10.5,-4.5,12.5,23.7,·,·,·,·,·
COc1ccc(C(CNC(=O)COc2ccccc2-c2ccccc2)N2CCOCC2)cc1 (stereo not drawn),-3.1,0.6,6.4,-11.8,9.0,·,·,·,·,·
SMILES,SENP8 block-1,SENP7 block,HSP90 inh,SENP6 inh,SENP8 block-2,SENP8 conf,SENP6 confirm,SENP7 conf,Casp3 select,SENP luc ctr
CCCCc1ccc(-c2nc(-c3ccncc3)no2)cc1,83.0*,89.7*,-5.8,20.6,0.4,10.9,10.6,8.8,-5.3,1.5
Cc1ccc(OCc2nc(-c3cccs3)no2)c([N+](=O)[O-])c1,37.1,52.7*,7.1,-22.7,7.5,66.5*,65.4*,80.1*,44.8,9.3
O=S(=O)(/N=C(/Nc1cccc2ccccc12)c1ccccc1)c1cccs1,-5.1,-5.2,3.2,0.1,28.4,·,·,·,·,·
Clc1ccc(-c2nc(-c3cnccn3)no2)cc1,90.1*,97.7*,-5.2,95.6*,16.3,90.3*,92.6*,101.1*,96.8*,56.2*
C=C1c2ccccc2NC(=S)N1Cc1ccc2c(c1)OCO2,-3.9,-11.8,6.5,-11.9,5.3,·,·,·,·,·
CN1CCc2nc(SCc3ccc(Cl)cc3)c(C#N)c(-c3cccs3)c2C1,69.0*,38.0,3.5,76.5*,·,-3.6,2.1,11.3,4.0,1.7
Fc1cccc(/C=N/Nc2ccc3ccccc3n2)c1,91.4*,94.5*,-0.4,95.3*,-107.3,93.6*,94.2*,100.4*,81.7*,39.5
CCOC(=O)C1(CCCc2ccccc2)CCN(C(=O)CCn2cnnn2)CC1,-3.3,-6.8,2.5,-7.6,22.0,·,·,·,·,·
NC(=O)CN1CCN(Cc2ccc3c(c2)OCO3)CC1,-4.0,-11.9,-6.9,0.6,19.6,·,·,·,·,·
Cc1c(Cl)cnc(NC(=O)COC(=O)c2cccs2)c1Cl,-7.3,-6.5,·,-14.8,-4.1,·,·,·,·,·
CCn1cc(CN2CCCC(C(=O)Nc3cccc(-c4cc5ccccc5[nH]4)c3)C2)c(C)n1 (stereo not drawn),-0.7,0.4,-0.7,-9.8,-336.6,·,·,·,·,·
CCCCOc1ccc(-c2cnc3ccccc3n2)cc1,90.9*,94.5*,-3.9,96.1*,-407.0,52.3*,64.1*,55.3*,82.7*,20.5
Cc1cccc(/C=C/C(=O)c2ccc(NC3=NCCCS3)cc2)c1,70.9*,88.0*,0.0,92.9*,8.3,81.0*,67.6*,11.7,41.6,89.7*
Nc1nnc(-c2cccnc2)s1,4.0,2.3,7.0,-5.4,-23.6,·,·,·,·,·
CCN1C(=O)/C(=C/C=C2/SCCN2C)SC1=S,47.8,76.5*,8.1,80.0*,46.8*,-0.5,12.8,9.9,16.2,4.9
